Test results from PubChem BioAssay (NCATS).
Results filed as inconclusive are left out. Activity calls are given as the source filed them. Unless noted, calls follow the shape of the full dose curve.

Legend:
[1] = qHTS for Inhibitors of the Functional Ribonucleoprotein Complex (vRNP) of Lassa (LASV) Arenavirus: LASV Primary Screen - GLuc reporter signal (AID 1347082; calls by dose curve; tested in HEK293 reporter line; also: nearly all actives have a fitted effect of over 60% in size)
[2] = qHTS for Inhibitors of the Functional Ribonucleoprotein Complex (vRNP) of Lassa (LASV) Arenavirus: Viability assay - alamar blue signal for LASV Primary Screen (AID 1347083; calls by dose curve; tested in HEK293 reporter line; also: nearly all actives have a fitted effect of over 80% in size)
[3] = qHTS for Inhibitors of the Functional Ribonucleoprotein Complex (vRNP) of Lymphocytic Choriomeningitis Arenaviruses (LCMV): Viability assay - alamar blue signal for LCMV Primary Screen (AID 1347085; calls by dose curve; tested in HEK293 reporter line; also: nearly all actives have a fitted effect of over 80% in size)
[4] = biological target: Nucleoprotein (Lymphocytic choriomeningitis virus (strain Armstrong)) (UniProt P09992); test: qHTS for Inhibitors of the Functional Ribonucleoprotein Complex (vRNP) of Lymphocytic Choriomeningitis Arenaviruses (LCMV): LCMV Primary Screen - GLuc reporter signal (AID 1347086); also: nearly all actives have a fitted effect of over 70% in size
Sequence of Nucleoprotein (Lymphocytic choriomeningitis virus (strain Armstrong)) (P09992 whole entry, looked up): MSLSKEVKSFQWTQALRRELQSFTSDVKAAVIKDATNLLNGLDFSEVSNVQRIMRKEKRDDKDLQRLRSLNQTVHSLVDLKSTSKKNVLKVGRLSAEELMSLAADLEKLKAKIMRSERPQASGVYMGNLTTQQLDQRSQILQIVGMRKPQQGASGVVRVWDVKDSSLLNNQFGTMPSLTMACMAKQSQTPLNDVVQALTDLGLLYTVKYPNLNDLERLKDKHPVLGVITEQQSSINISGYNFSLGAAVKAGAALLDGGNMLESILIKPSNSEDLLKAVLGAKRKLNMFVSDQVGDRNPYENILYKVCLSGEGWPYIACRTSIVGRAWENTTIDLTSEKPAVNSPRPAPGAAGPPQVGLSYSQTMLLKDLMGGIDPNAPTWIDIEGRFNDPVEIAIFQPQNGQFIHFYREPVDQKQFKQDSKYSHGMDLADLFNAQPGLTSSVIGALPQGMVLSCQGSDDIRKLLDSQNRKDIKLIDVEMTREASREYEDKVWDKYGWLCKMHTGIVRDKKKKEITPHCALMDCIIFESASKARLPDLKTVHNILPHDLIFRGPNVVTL

Measured: Potency
Also: series mostly up to about 57 µM.

COc1ccc(C(=O)CC(=O)c2ccc(C(C)(C)C)cc2)cc1
inactive: all assays above

COc1ccc2c(c1)CCCC2=O
inactive: all assays above

c1ccc2c(CC3=NCCN3)cccc2c1
inactive: all assays above

Cc1onc(-c2ccccc2)c1C(=O)Cl
inactive: all assays above

COc1c(N2C[C@@H]3CCCN[C@@H]3C2)c(F)cc2c(=O)c(C(=O)O)cn(C3CC3)c12
inactive: all assays above

CCOc1ncc(F)c(=O)[nH]1
inactive: all assays above

NC(=O)NC1N=C([O][Al])NC1=O (stereo not drawn)
inactive: all assays above
